The source of these data is ChEMBL document CHEMBL3433997, “St. Jude Leishmania screening dataset” (2016).

What all share (format): functional
For experiment [1], the target named is Solute carrier family 2, facilitated glucose transporter member 1 (Homo sapiens) (UniProt P11166). The experiment in a line: ST_JUDE_LEISH: Cytotoxicity at 2uM final concentration against transgenic Leishmania Mexicana promastigotes LmGLUT1 that are glucose transport deficient and complemented with the human glucose transporter GLUT1. Activity is measured by DNA content using SYBR green in vitro.
Sequence of Solute carrier family 2, facilitated glucose transporter member 1 (Homo sapiens) (P11166 whole entry): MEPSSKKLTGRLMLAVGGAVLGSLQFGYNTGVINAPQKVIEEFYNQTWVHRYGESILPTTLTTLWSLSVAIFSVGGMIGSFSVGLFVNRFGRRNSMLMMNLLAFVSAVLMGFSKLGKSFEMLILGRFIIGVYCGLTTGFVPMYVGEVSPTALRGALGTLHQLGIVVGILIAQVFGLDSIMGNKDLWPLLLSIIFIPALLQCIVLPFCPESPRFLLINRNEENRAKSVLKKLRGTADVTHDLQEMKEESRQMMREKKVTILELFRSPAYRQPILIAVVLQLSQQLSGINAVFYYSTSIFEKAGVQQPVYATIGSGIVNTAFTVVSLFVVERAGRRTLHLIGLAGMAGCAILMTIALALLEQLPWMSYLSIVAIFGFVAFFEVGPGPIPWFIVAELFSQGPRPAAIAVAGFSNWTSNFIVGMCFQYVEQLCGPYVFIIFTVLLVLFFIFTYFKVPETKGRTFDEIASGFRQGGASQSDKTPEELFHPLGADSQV

The target in experiment [2] is Hexose transporter 1 (Plasmodium falciparum) (UniProt O97467). The experiment in a line: ST_JUDE_LEISH: Cytotoxicity at 2uM final concentration against transgenic Leishmania Mexicana promastigotes LmPfHT that are glucose transport deficient and complemented with the Plasmodium falciparum hexose transporter. Activity is measured by DNA content using SYBR green in vitro.

Experiment [3] concerns the target Glucose transporter (Leishmania mexicana) (UniProt O61059). The experiment in a line: ST_JUDE_LEISH: Cytotoxicity at 2uM final concentration against transgenic Leishmania Mexicana promastigotes LmGT2 that are glucose transport deficient and complemented with the L. Mexicana glucose transporter 2. Activity is measured by DNA content using SYBR green in vitro.

For `FC(F)(F)c1ccc2[nH]c(-c3ccc(-c4ccc(CNCCN5CCNCC5)cc4)s3)nc2c1`, the inhibition in experiment [1] is 9.4%; in experiment [2], 10.4%; in experiment [3], 9.03%.
As to `CN1N=C2c3ccccc3CCC2C1c1ccc(C#N)cc1` (stereo not given), the results for the inhibition in experiment [1], in experiment [2] and in experiment [3] were 12.4%, 9.98% and 7.86%, respectively.
On the same counts, the results for `CC(C)Cn1c(Sc2ccc(C#N)c([N+](=O)[O-])c2)nnc1-c1cccc(Cl)c1` are 12.7%, 12.4% and 9.62%.
In the same order, the values of `COc1ccc2c(NN=CC=Cc3ccccc3)ccnc2c1` are 9.5%, 6.81% and 11.6%.
In the case of `COc1cc(C2CCN(CCCCNC(=O)c3ccc(NC(=O)c4ccc(Cl)c(Cl)c4)cc3)CC2)ccc1OC(C)C`, the inhibition in experiment [1] is 1.53%; in experiment [2] it was 4.29%; in experiment [3], 1.53%.
As to `O=C(Cc1cccc(O)c1)Nc1ccc(-c2cccc(-c3nc4cc(C(F)(F)F)ccc4[nH]3)c2)cc1`, the figures for the inhibition in experiment [1], in experiment [2] and in experiment [3] were -0.18%, 1.54% and 0.62%, respectively.
In the same order, the values of `COc1ccc(Cn2c(Nc3cccc(C(F)(F)F)c3)nc3cc(C(=O)NCCCN(C)C)ccc32)cc1Cl` are 0.66%, 0.55% and -1.19%.
For `COc1ccc2nccc([C@@H](O)CN3CCC(NC(=O)C(c4cc5ccccc5o4)N4CCN(c5ccc(F)cc5)CC4)CC3)c2c1` (stereo not given in full), the figures for the inhibition in experiment [1], in experiment [2] and in experiment [3] were 2.59%, 1.79% and 0.13%, respectively.
As to `CC(=O)Oc1cc(C(=O)Nc2ccc(Cl)cc2)cc2ccccc12`, the inhibition was found to be 7.81% in experiment [1], 5.31% in experiment [2] and 5.8% in experiment [3].
For `Cc1cccc2nc(-c3ccc(-c4cccc(NC(=O)C(C)CN5CCN(C)CC5)c4)cc3)[nH]c12` (stereo not given), the inhibition in experiment [1] was 3.33%; in experiment [2], 0.81%; in experiment [3], 5.85%.
In the same order, the values of `CN(C)S(=O)(=O)c1cc(-c2ccc3nccc(-c4cccc(S(N)(=O)=O)c4)c3c2)cnc1N` are 8.3%, 7.26% and 7.13%.
In the same order, the values of `Cc1[nH]c(C)c(-c2ccc(-c3ccc(C#N)cc3)nc2)c(=O)c1Br` are 9.47%, 10.2% and 6.23%.
Take `[O-][s+]1nc(NCCCN(Cc2cccs2)c2ccccn2)c(NCc2ccccc2)n1` (stereo not given): the inhibition in experiment [1] was -1.34%; in experiment [2] it was 0.68%; in experiment [3] it was -1.82%.
For `CSCCC(C(=O)O)N1C(=O)c2ccccc2C1=O` (stereo not given), the inhibition in experiment [1] came to 0.66%; in experiment [2] it was 1.03%; in experiment [3], 0.77%.
On to `Cn1nc(-c2ccc(S(=O)(=O)N3CCC(CCN4CCC(c5c[nH]c6ccccc56)CC4)CC3)s2)cc1C(F)(F)F`, for which the inhibition in experiment [1] turned out to be 1.21%; in experiment [2], 6.6%; in experiment [3] it was 2.13%.
In the case of `Oc1cccc(CNCCCN(Cc2ccccc2)c2ccccc2)c1`, the inhibition in experiment [1] is 1.74%; in experiment [2] it was -0.63%; in experiment [3] it was 0.16%.
In the same order, the values of `COc1ccc(Nc2ncc3c(-c4cccc(NC(=O)Cc5ccc(O)cc5)c4)c[nH]c3n2)cc1OC` are 9.41%, 5.77% and 8.19%.
Take `O=C(Nc1ccc(N2CCNCC2)nc1)c1oc(-c2ccccc2)nc1C(F)(F)F`: the results for the inhibition in experiment [1], in experiment [2] and in experiment [3] were 2.9%, 3.6% and 0.32%, respectively.
Turning to `Cc1c(OC(C)C)nc2ccccc2c1C(=O)N[C@H](c1cccc(F)c1)C1CC1`, the inhibition in experiment [1] was 0.15%; in experiment [2] it was -0.55%; in experiment [3] it was -0.32%.
In the same order, the values of `O=C(/C=C/c1ccc(Cl)c(Cl)c1)NCCCCCN1CCC(NC(=O)Nc2ccc(F)c(Cl)c2)CC1` are 3.93%, 4.82% and 6.8%.
In the same order, the values of `CN(C)Cc1cccc(-c2ccc(Nc3nccc(NCC(O)c4ccccc4)n3)cc2)c1` (stereo not given) are 2.6%, 3.43% and 3.53%.
On the same counts, the results for `Cc1cccc(C)c1N1CCN(C2CCC(NC(=O)c3cc4ccccc4[nH]3)CC2)CC1` (stereo not given) are 1.58%, -0.69% and -0.14%.
With `Cn1c(=O)c(-c2c(Cl)cccc2Cl)cc2cnc(Nc3ccc(N4CCOCC4)cc3)nc21`, the inhibition stood at 34.6% in experiment [1], 41% in experiment [2] and 11.6% in experiment [3].
As for `O=[N+]([O-])c1ccc(-c2nc3cc(C4=NC5CCCCC5N4)ccc3[nH]2)cc1` (stereo not given), the inhibition is -0.03% in experiment [1], -0.65% in experiment [2] and -4.46% in experiment [3].
On the same counts, the results for `Cn1c(N)cc(-c2cccc(I)c2)c2c(=O)nc(N)nc1-2` are 4.12%, 4.5% and 2.89%.
In the same order, the values of `CC(C)(C)N1CCC(N(Cc2ccc(-c3ccc(C(F)(F)F)cc3)cc2)C(=O)Cn2c(CCc3cccc(F)c3F)nc(=O)c3cccnc32)CC1` are 2.09%, 0.99% and 0.47%.
In the case of `CCCCCC(C)C(C)c1cc(OC(N)=O)c2c(c1)OC(C)(C)C=C2c1ccncc1` (stereo not given), the inhibition is -3.81% in experiment [1], -1.09% in experiment [2] and -1.38% in experiment [3].
As for `COc1cccc(CN2CCCN(Cc3cccc(NC(=O)c4ccc(Cl)c(Cl)c4)c3)CC2)c1`, the results for the inhibition in experiment [1], in experiment [2] and in experiment [3] were 4.43%, -0.94% and 2.19%, respectively.
In the same order, the values of `CN(C)Cc1cccc(-c2ccc(NC(=O)c3ccc4c(=O)n(Cc5cnn(C)c5)cnc4c3)cc2)c1` are 1.78%, 2.88% and 4.86%.
As to `CC(=O)Nc1cccc(C(=O)Nc2cccc(-c3ccc(-c4nc5cc(F)ccc5[nH]4)s3)c2)c1`, the inhibition is 2.81% in experiment [1], 3.63% in experiment [2] and 0.19% in experiment [3].
As to `CCOc1cc(-c2nnc3[nH]c(=O)n(C)c(=O)c3n2)ccc1OC(C)C`, the inhibition is 2.56% in experiment [1], 2.55% in experiment [2] and -1.04% in experiment [3].
For the compound `CCN(CC)S(=O)(=O)c1ccc(C(C)NC(=O)c2ccccc2COc2ccccc2)cc1` (stereo not given), the inhibition was determined as 6.67% in experiment [1], 5.1% in experiment [2] and 5.03% in experiment [3].
In the same order, the values of `O=C(c1cccc(-c2cccc(-c3nc4cc(F)ccc4[nH]3)c2)c1)N1CCCCC1CN1CCC(O)C1` (stereo not given) are 0.52%, -0.32% and 0.51%.
For `COc1cc(-c2nc3ccc(N4CCN(C)CC4)cc3[nH]2)cc(OC)c1OC`, the inhibition is 2.08% in experiment [1], 2.62% in experiment [2] and 4.21% in experiment [3].
In the same order, the values of `CCCNCc1ccc(-c2ccc(CN(CCOC)C(=O)CCCOCc3ccccc3)cc2)nc1` are 3.08%, 1.41% and 0.45%.

A word on the inhibition: it is the change of the read-out against control, counted positive when it falls.
